Experimental data taken from PubChem BioAssay AID1159580 (chemical genetic matrix, 2015).
Out of some 5,500 compounds screened, about 2,000 (36%) were called active. Roughly 18% stayed inconclusive and do not appear here. Rule as the data show it: active = normalized growth mostly below about 0.91 (no sharp cut-off); inconclusive = no clear call, values can overlap the other calls; inactive = mostly above about 0.92. Some of the results follow.

Assay: chemical genetic growth profiling, strain panel (AID 1159580);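 also: tested at 20 µM; growth read once vehicle control cultures reached saturation at 30 °C; 1 = growth at the plate median or of vehicle wells; lower values mean less growth of the strain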
Conditions: growth OD

Measured: normalized growth

O=c1[nH]c(=O)n(C2C[C@@H](O)[C@@H](CO)O2)cc1F (stereo partly drawn)
inactive: S. cerevisiae deletion strains, locus YJR066W, strain TOR1, hits give low values 0.932 | S. cerevisiae deletion strains, locus YKL009W, strain mrt4, hits give low values 1.04 | S. cerevisiae deletion strains, locus YKL068W, hits give low values 1 | S. cerevisiae deletion strains, locus YKL085W, strain MDH1 (second series), hits give low values 0.996 | S. cerevisiae deletion strains, locus YKL085W, strain MDH1, hits give low values 0.996 | S. cerevisiae deletion strains, locus YKL160W, strain elf1, hits give low values 1 | S. cerevisiae deletion strains, locus YKR001C, strain vps1, hits give low values 1.01 | S. cerevisiae deletion strains, locus YKR026C, strain gcn3, hits give low values 0.978 | S. cerevisiae deletion strains, locus YKR091W, strain srl3, hits give low values 0.995 | S. cerevisiae deletion strains, locus YLL001W, strain dnm1, hits give low values 0.992 | S. cerevisiae deletion strains, locus YLL026W, hits give low values 0.985 | S. cerevisiae deletion strains, locus YLL041C, strain sdh2, hits give low values 0.984 | S. cerevisiae deletion strains, locus YLR027C, strain aat2, hits give low values 0.994 | S. cerevisiae deletion strains, locus YLR039C, strain RIC1, hits give low values 1.04 | S. cerevisiae deletion strains, locus YLR058C, strain SHM2, hits give low values 1.02 | S. cerevisiae deletion strains, locus YLR102C, strain apc9, hits give low values 1.01 | S. cerevisiae deletion strains, locus YLR113W, strain HOG1, hits give low values 0.986 | S. cerevisiae deletion strains, locus YLR221C, strain rsa3, hits give low values 1.01 | S. cerevisiae deletion strains, locus YLR258W, strain gsy2, hits give low values 1.01 | S. cerevisiae deletion strains, locus YLR262C, strain YPT6 (second series), hits give low values 1.02 | S. cerevisiae deletion strains, locus YLR262C, strain YPT6, hits give low values 1.04 | S. cerevisiae deletion strains, locus YLR268W, strain sec22, hits give low values 1.03 | S. cerevisiae deletion strains, locus YLR320W, strain mms22, hits give low values 1.01 | S. cerevisiae deletion strains, locus YLR330W, strain CHS5, hits give low values 1.01 | S. cerevisiae deletion strains, locus YLR342W, strain FKS1 (second series), hits give low values 1.02 | S. cerevisiae deletion strains, locus YLR342W, strain FKS1, hits give low values 1.01 | S. cerevisiae deletion strains, locus YLR357W, strain rsc2, hits give low values 0.974 | S. cerevisiae deletion strains, locus YLR370C, strain arc18, hits give low values 1 | S. cerevisiae deletion strains, locus YLR371W, strain rom2, hits give low values 1.02 | S. cerevisiae deletion strains, locus YLR384C, strain iki3, hits give low values 0.982 | S. cerevisiae deletion strains, locus YLR418C, strain cdc73, hits give low values 1.02 | S. cerevisiae deletion strains, locus YML016C, strain PPZ1, hits give low values 1.01 | S. cerevisiae deletion strains, locus YML032C, strain rad52, hits give low values 1 | S. cerevisiae deletion strains, locus YML120C, strain ndi1, hits give low values 0.984 | S. cerevisiae deletion strains, locus YML124C, strain tub3, hits give low values 1.01 | S. cerevisiae deletion strains, locus YMR058W, strain fet3, hits give low values 0.986 | S. cerevisiae deletion strains, locus YMR078C, strain ctf18, hits give low values 1.01 | S. cerevisiae deletion strains, locus YMR125W, strain sto1, hits give low values 0.985 | S. cerevisiae deletion strains, locus YMR129W, hits give low values 0.999 | S. cerevisiae deletion strains, locus YMR205C, strain PFK2, hits give low values 1.01 | S. cerevisiae deletion strains, locus YMR223W, strain ubp8, hits give low values 1 | S. cerevisiae deletion strains, locus YMR231W, strain pep5, hits give low values 1.01 | S. cerevisiae deletion strains, locus YMR263W, strain SAP30, hits give low values 1.05 | S. cerevisiae deletion strains, locus YMR307W, strain GAS1, hits give low values 1.05 | S. cerevisiae deletion strains, locus YNL067W, strain RPL9B, hits give low values 1.06 | S. cerevisiae deletion strains, locus YNL071W, strain lat1, hits give low values 0.993 | S. cerevisiae deletion strains, locus YNL153C, strain GIM3, hits give low values 1.04 | S. cerevisiae deletion strains, locus YNL183C, strain NPR1, hits give low values 0.93 | S. cerevisiae deletion strains, locus YNL209W, strain ssb2, hits give low values 0.987 | S. cerevisiae deletion strains, locus YNL233W, strain BNI4, hits give low values 1.05 | S. cerevisiae deletion strains, locus YNL248C, strain rpa49, hits give low values 0.973 | S. cerevisiae deletion strains, locus YNL250W, strain rad50, hits give low values 1 | S. cerevisiae deletion strains, locus YNL271C, strain bni1, hits give low values 1.01 | S. cerevisiae deletion strains, locus YNL298W, strain CLA4, hits give low values 0.996 | S. cerevisiae deletion strains, locus YNL307C, strain MCK1, hits give low values 1.02 | S. cerevisiae deletion strains, locus YNL322C, strain KRE1 (second series), hits give low values 0.999 | S. cerevisiae deletion strains, locus YNL322C, strain KRE1, hits give low values 1 | S. cerevisiae deletion strains, locus YNR049C, strain mso1, hits give low values 0.982 | S. cerevisiae deletion strains, locus YNR052C, strain pop2, hits give low values 1.01 | S. cerevisiae deletion strains, locus YOL012C, strain htz1 1.63 | S. cerevisiae deletion strains, locus YOL147C, strain pex11, hits give low values 1.02 | S. cerevisiae deletion strains, locus YOR001W, strain rrp6, hits give low values 0.987 | S. cerevisiae deletion strains, locus YOR061W, strain CKA2, hits give low values 1.01 | S. cerevisiae deletion strains, locus YOR069W, strain VPS5, hits give low values 1.01 | S. cerevisiae deletion strains, locus YOR070C, strain gyp1, hits give low values 1.01 | S. cerevisiae deletion strains, locus YOR080W, strain dia2, hits give low values 1 | S. cerevisiae deletion strains, locus YOR083W, strain WHI5, hits give low values 1.01 | S. cerevisiae deletion strains, locus YOR106W, strain vam3, hits give low values 0.996 | S. cerevisiae deletion strains, locus YOR136W, strain idh2, hits give low values 1.02 | S. cerevisiae deletion strains, locus YOR144C, strain elg1, hits give low values 1.01 | S. cerevisiae deletion strains, locus YOR184W, strain ser1, hits give low values 1.02 | S. cerevisiae deletion strains, locus YOR231W, strain MKK1, hits give low values 0.98 | S. cerevisiae deletion strains, locus YOR265W, strain rbl2, hits give low values 1.01 | S. cerevisiae deletion strains, locus YOR270C, strain vph1, hits give low values 0.994 | S. cerevisiae deletion strains, locus YOR290C, strain snf2, hits give low values 0.989 | S. cerevisiae deletion strains, locus YOR316C, strain cot1, hits give low values 1.02 | S. cerevisiae deletion strains, locus YPL051W, strain arl3, hits give low values 1.02 | S. cerevisiae deletion strains, locus YPL078C, strain atp4, hits give low values 0.976 | S. cerevisiae deletion strains, locus YPL106C, strain sse1, hits give low values 1.01 | S. cerevisiae deletion strains, locus YPL240C, strain hsp82, hits give low values 0.987 | S. cerevisiae deletion strains, locus YPL241C, strain CIN2, hits give low values 1 | S. cerevisiae deletion strains, locus YPL256C, strain CLN2, hits give low values 0.957 | S. cerevisiae deletion strains, locus YPR119W, strain clb2, hits give low values 1.01 | S. cerevisiae deletion strains, locus YPR141C, strain kar3, hits give low values 1.01 | S. cerevisiae deletion strains, locus YPR163C, strain tif3, hits give low values 1.01 | S. cerevisiae deletion strains, locus YPR167C, strain met16, hits give low values 1.02 | S. cerevisiae deletion strains, strain wtn01, hits give low values 0.996 | S. cerevisiae strains, strain wild type, hits give low values 1.01
